Each structure is given as a SMILES string. Screen size: about 410,000 compounds; about 480 (0.12%) were called active. The full list was thinned out, with actives kept by preference. A number with no mark means an inactive call. No stated cut-off is given here; in the data, active means activation above about 50%; inconclusive means mostly about 30% to 49%; inactive means weaker than that.

The target in this test is Mucolipin-1 (Homo sapiens) (UniProt Q9GZU1). The test can be described thus: qHTS for Agonists of the Human Mucolipin Transient Receptor Potential 1 (TRPML1). Further: 0% is about no effect. The following applies: TRPML1-expressing cells, Ca2+ dye fluorescence, FDSS; active compounds read high. From the text: Mutations of human Mucolipin transient receptor potential 1 (TRPML1) cause type IV mucolipidosis (ML4), a devastating neurodegenerative disease in young children. […] Currently, there is no treatment for ML4. […] Under physiological conditions, TRPMLs regulate membrane trafficking by transducing information about PI(3,5)P2 levels into changes in juxtaorganellar Ca2+, thereby triggering membrane fusion/fission events in the late endocytic pathways (endolysosomal trafficking). In addition, TRPML1 mediates release of Fe2+ from late endosomes and lysosomes, which is essential for cellular iron metabolism. Thus, impaired ion (Ca2+ and Fe2+) homeostasis underlies lysosomal dysfunction and ML4 phenotypes. In ML4 cells, the problem is twofold. First, defective Ca2+-dependent membrane trafficking due to TRPML1-deficiency causes accumulation of lipids and other bio-materials in the lysosome. The second strike comes from the lysosomal iron overload (due to impairment of TRPML1's Fe2+ conductivity), which converts the accumulated materials into the nondegradable (resistant to lysosomal degradation) lipofuscin (also called aging pigment) in the lysosome. Lipofuscin accumulation dramatically compromises the functions of lysosomes.
Chain of Mucolipin-1 (Homo sapiens) (Q9GZU1 whole entry, looked up, the tested form may be a part): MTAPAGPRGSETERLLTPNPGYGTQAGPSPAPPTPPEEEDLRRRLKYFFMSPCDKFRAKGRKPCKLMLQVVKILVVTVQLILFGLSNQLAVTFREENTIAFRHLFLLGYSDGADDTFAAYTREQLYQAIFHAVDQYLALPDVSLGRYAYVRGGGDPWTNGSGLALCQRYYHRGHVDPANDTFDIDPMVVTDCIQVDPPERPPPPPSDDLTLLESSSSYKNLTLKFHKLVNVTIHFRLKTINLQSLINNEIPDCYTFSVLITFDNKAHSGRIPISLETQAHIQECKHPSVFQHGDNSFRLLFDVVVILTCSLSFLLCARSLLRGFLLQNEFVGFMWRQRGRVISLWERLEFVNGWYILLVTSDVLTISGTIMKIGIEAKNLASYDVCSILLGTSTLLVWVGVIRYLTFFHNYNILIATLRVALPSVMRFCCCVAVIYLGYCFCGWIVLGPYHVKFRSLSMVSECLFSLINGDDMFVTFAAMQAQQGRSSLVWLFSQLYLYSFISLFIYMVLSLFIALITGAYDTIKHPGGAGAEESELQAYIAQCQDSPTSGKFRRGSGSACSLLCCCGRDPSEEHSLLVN
Niemann-Pick type C (NPC) disease is another lysosome storage disease (LSD) with severe neurodegeneration during the childhood. Currently, there is no cure for NPC. […] Thus, TRPML1 is likely to be an essential regulator of lysosome ion homeostasis. We specifically hypothesize that stimulating TRPML1's Fe2+/Ca2+ channel activity in the lysosome using synthetic agonists can alleviate neurodegeneration associated with ML4 or NPC.
To this end, a high throughput screen was developed in a miniaturized format to screen against the Molecular Libraries Small Molecule Repository (MLSMR) to find small molecules that act either as inhibitors or agonist against the TRPML1 channel.
NIH Chemical Genomics Center [NCGC]
NIH Molecular Libraries Probe Centers Network [MLPCN]
Assay Submitter (PI): Haoxing Xu, University of Michigan Ann Arbor
TRPML1-DL cells are dissociated from flasks, counted and, brought up to a density of 500,000 cells per mL of media containing a 1X Tet inducer. Using a Multidrop Combi, 3uL of this cell solution is dispensed to each well of a 1536 TC treated, black, clear bottom hi base plate for a final cell density of 1,500 cells per well. The assay plates are incubated overnight (approximately 16 hours) at 37 degrees C and 5% CO2. Using a Multidrop Combi, 2uL of ABD Ca8 no wash dye plus quencher is added to each well. The assay plates incubate at room temperature in the dark for 45-90 minutes. The assay plate is read on the FDSS using the following protocol: 10 second baseline read, 23nL of compounds and controls are added using 1536 pintool, agonist read for 110 seconds, 1 uL EC80 addition (4uM final 54-4 diluted in media), antagonist read for 110 seconds.
With `COc1ccc(-c2ccc(C3C4C=CCCC4(C)C(=O)N3Cc3ccccc3)c(F)c2)cc1OC` (centres undefined), the activation was 0.474%.

On to `O=C(Nc1cccc2cccnc12)C(F)(F)F`, for which the activation is 1.01%.

With `COc1ccc(NC(=O)C2CCCN(S(=O)(=O)c3cccc4nonc34)C2)cc1Cl` (centres undefined), the activation is 0.791%.

On to `C[N+]1(CC(=O)c2cccs2)CCOCC1`, for which the activation is -0.317%.

Consider `COc1cc(OC)c(/C=C/c2ccnc3ccccc23)c(OC)c1`, for which the activation is -0.602%.

As to `COc1cc([N+](=O)[O-])ccc1NC(=S)N1CCN(c2ccccn2)CC1`, the activation is 0.452%.

On to `CCOc1ccccc1NC(=O)Cn1nnc(C(=O)Nc2ccc(C)c(C)c2)c1N`, for which the activation is 1.55%.

Take `COc1ccc(C2/C=C\CN(C(=O)c3ccc(C)cc3)C(Cc3ccccc3)C(=O)N2Cc2ccc(F)cc2)cc1` (centres undefined): the activation is 0.118%.

`CCN(CC)c1ccc(/C=C/c2c(C)cnc3ccc(C)cc23)cc1`: the activation is 11.4%.

In the case of `COc1ccc(Cl)cc1NC(=O)c1sc2nc3c(cc2c1N)CN(C)CC3`, the activation is 1.12%.

On to `CCOCCCNC(=O)c1ccc2nc(CCc3ccccc3)oc2c1`, for which the activation is 2.82%.

For `Cc1ccc(-c2nc(=N)sn2Cc2ccccc2)cc1`, the activation was 0.856%.

As for `O=C(CSc1nccn1Cc1ccc(Cl)cc1)NCc1ccccc1`, the activation was -1.21%.

Take `C=COC(=O)N1CCN(/[N+]([O-])=N/Oc2ccc([N+](=O)[O-])cc2[N+](=O)[O-])CC1`: the activation is 1.19%.

`COCC(C)NS(=O)(=O)c1ccc(N2CCCCS2(=O)=O)cc1` (centres undefined): the activation was -0.459%.

On to `COc1cccc(C(=O)Nc2ccc(-c3cc(C(F)(F)F)nn3-c3ccccc3)cc2)c1`, for which the activation is 3.44%.

Turning to `CCOC1=C2[C@H]([C@H]3C(=O)N(c4ccccc4)C(=O)[C@H]3C1)[C@@H](c1ccccc1)N(S(=O)(=O)c1ccc(C)cc1)[C@H]2c1ccccc1`, the activation is -0.217%.

As for `COc1cc2nc(C#Cc3nc4cc(OC)c(OC)cc4[nH]3)[nH]c2cc1OC`, the activation was -0.266%.

With `COc1ccc(Cc2nc3ccc(C(=O)NCc4ccccc4Cl)cc3o2)cc1`, the activation is 0.91%.

For `CCCS(=O)(=O)Nc1cccc(-c2cn3ccsc3n2)c1`, the activation is -0.225%.

In the case of `Nc1ncnc2nnsc12`, the activation is 0.38%.

Consider `CC1(C)CC(=O)c2cc(C(=O)NCc3ccccc3)c(=O)[nH]c2C1`, for which the activation was -0.38%.

For the compound `COCCn1c(N)c(NCc2ccccc2)c(=O)[nH]c1=O`, the activation is 1.47%.

Turning to `O=C(/C=C(O)/C=C/c1ccc(O)cc1)/C=C/c1ccc(O)cc1`, the activation is 80.8% (active).

As for `COc1ccc(/C=C/c2ccnc3ccccc23)cc1OC`, the activation was -0.507%.

For the compound `c1ccc(Cn2nnc3c(N4CCCCC4)ncnc32)cc1`, the activation was -0.998%.

In the case of `NC(=O)c1ccc(NC(=O)COC(=O)c2c3c(nc4ccccc24)/C(=C\c2ccc4c(c2)OCO4)CCC3)cc1`, the activation was 96% (active).

Regarding `O=C1CC(c2ccccc2)CC2=C1C(c1ccco1)n1nc(C(F)(F)F)nc1N2` (centres undefined), the activation is -1.28%.

As for `Nc1c(C(=O)c2cccs2)sc2nsc(SCCN3CCCCC3)c12`, the activation was 56.3% (active).

With `CC(C)(C)c1ccc(C(=O)C[n+]2cccc3cc(Cl)ccc32)cc1`, the activation was 0.444%.

Turning to `Cc1cccc(-n2ncc(C(=O)N3CCC(C)CC3)c2C2CCN(C(=O)OC(C)(C)C)CC2)c1`, the activation is 0.455%.

For `Cn1nnnc1SCC(=O)N1CCN(C(c2ccccc2)c2ccccc2)CC1`, the activation was 2%.

With `CC(=O)c1ccc[n+](C(C)CCC(C)[n+]2cccc(C(C)=O)c2)c1` (centres undefined), the activation was -0.159%.

For `O=S(=O)(Nc1cccc2cccnc12)c1cccc2cccnc12`, the activation is 0.864%.

Take `Cc1cccc(-c2nnc(SC(C)C(=O)Nc3ccccc3)n2C)c1` (centres undefined): the activation was -0.995%.

`CCCN(CCC)c1nc2c(C)cccn2c(=O)c1/C=C1/SC(=S)N(Cc2ccco2)C1=O`: the activation was 17.6%.

As to `C/C=C/NNC(=O)Cc1ccc(OC)cc1`, the activation is -0.93%.

With `CCOC(=O)c1c(NC(=O)COc2cc(C)ccc2C(C)C)sc(C)c1C`, the activation is 1.35%.

In the case of `CN(N=O)c1ccc(C=C2c3ccccc3-c3ccccc32)cc1`, the activation was -0.127%.

Take `CN(C)c1ccc(NC(=O)CSc2nc(-c3ccco3)cc(C(F)(F)F)n2)cc1`: the activation is 0.776%.

Take `OCCNc1ncnc2oc(-c3ccco3)c(-c3ccco3)c12`: the activation is 0.995%.

Take `C/C(=N\NC(N)=S)c1ccncc1`: the activation was 0%.

Take `CCC(C)N(c1ccc(/C=C/c2ccnc3ccccc23)cc1)C(C)CC` (centres undefined): the activation is 18.2%.

In the case of `CCOC(=O)c1c(C)oc2ccc(N(C(=O)c3ccncc3)S(=O)(=O)c3ccc(CC)cc3)cc12`, the activation is 0.815%.

The record behind these values is PubChem BioAssay AID624414 (National Center for Advancing Translational Sciences (NCATS), 2012).
